Screening data: PubChem BioAssay, National Center for Advancing Translational Sciences (NCATS)
Shown are actives, neighbours in structure and some others; about 2.5% of the full set was active somewhere.
Cruzain noTriton = cruzain (T. cruzi) inhibition without detergent; P25779; purified cruzain, Z-FR-AMC fluorescence, no detergent; Potency, µM, for the others: max response, negative = inhibition, most hits filed as inhibitors; actives 2.3% (n = 200,000); AID 1476;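 further: plate controls were enzyme without inhibitor for no effect and buffer without enzyme for full effect; nearly all actives have a fitted effect of over 40% in size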
Target sequence (P25779 123-467 limits assumed): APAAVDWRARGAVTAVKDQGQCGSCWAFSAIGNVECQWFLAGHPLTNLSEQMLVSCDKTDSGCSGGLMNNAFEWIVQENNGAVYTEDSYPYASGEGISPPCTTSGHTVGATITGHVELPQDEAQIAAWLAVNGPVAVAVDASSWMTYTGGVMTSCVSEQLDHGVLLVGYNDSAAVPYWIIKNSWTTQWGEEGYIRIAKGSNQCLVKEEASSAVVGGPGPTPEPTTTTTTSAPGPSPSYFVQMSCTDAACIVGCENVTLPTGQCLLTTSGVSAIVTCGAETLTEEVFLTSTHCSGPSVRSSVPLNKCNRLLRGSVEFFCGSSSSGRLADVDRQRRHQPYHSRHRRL
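Detergent-free condition (0.00005% Triton X-100) in acetate buffer pH 5.5 with DTT. 1.5 nM enzyme and compound were pre-mixed 15 min, then 2 uM Z-FR-AMC substrate added; reaction progress from fluorescence change between first and third reads (60 s).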
Cruzain inh Det = blocks cruzain activity in presence of Triton detergent | purified cruzain, Z-FR-AMC fluorescence, 0.01% Triton | actives 0.43% (n = 200,000) | P25779 | Potency, µM, for the others: max response, negative = inhibition, most hits filed as inhibitors | AID 1478;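 further: plate controls were neutral wells for no effect and buffer without enzyme for full effect; nearly all actives have a fitted effect of over 40% in size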
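15 min RT preincubation of 1.5 nM cruzain with compound, then 2 uM Z-FR-AMC added; kinetic AMC fluorescence, 60 s delta. Triton X-100 0.01%, pH 5.5.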
* marks the source's active call; other numbers are inactive results; ? = inconclusive; ! = not active in a repeat. The call rests on the fitted dose curve; in most records, active means well fitted curve in the direction sought with a large enough effect; inconclusive means small, poorly fitted or top-dose-only effect, or another doubt; inactive means no such curve, though single readings can be large; an effect the other way counts as inactive or inconclusive. Potency means the concentration at half of the fitted maximal effect.

SMILES	Cruzain noTriton	Cruzain inh Det
Cc1ccc(Cc2cnc(NC(=O)/C(C#N)=C/c3ccc(-c4ccc([N+](=O)[O-])cc4)o3)s2)cc1	2.5µM*	1%
COc1ccc2ncc3c(-c4ccc(C)c(C)c4)nn(CC(=O)NC4CCCCC4)c3c2c1	2%	-3%
COc1cc2nc(SCc3ccc(F)cc3)n(Cc3cccs3)c(=N)c2cc1OC	?	5%
O=C(OCC1OC(n2ccc(=O)[nH]c2=O)C(O)C1OC(=O)c1ccccc1)c1ccccc1 (configuration not stated)	0%	0%
COc1cc(/C=N\Nc2ccc([N+](=O)[O-])cc2)ccc1OCC(=O)Nc1ccc(C)c(C)c1	4µM*	0%
O=C(CC1SC(=NCCc2ccccc2)N(/N=C/c2cccs2)C1=O)Nc1ccc(Cl)cc1 (configuration not stated)	13µM*	-6%
CCCCCCCN[C@H]1CCC[C@@H]1CCCCCCC(=O)O	-4%	3%
O=C(Nc1cccc(F)c1)N1CCCC2(CCN(C(=O)c3cc(C(F)(F)F)cc(C(F)(F)F)c3)CC2)C1	?	-11%
Cc1ccc2nc(NC(=O)C3CCN(S(=O)(=O)c4cc([N+](=O)[O-])ccc4Cl)CC3)sc2c1	32µM*	-3%
O=C(CNC(=O)c1ccco1)OCC(=O)c1cccc2ccccc12	-20%	-7%
CCOc1ccc(NC(=O)/C(C#N)=C\c2ccc(-c3ccc(Cl)cc3)o2)cc1	-4%	-2%
Cc1cn(C)c(CC(=O)NCc2cccc(Cl)c2)c1C(=O)O	-10%	1%
Cc1nn2c(C)c(C(=O)NCc3ccco3)cnc2c1-c1ccccc1	3%	-11%
COc1ccc(N(C(=O)COc2ccc(Br)cc2)S(=O)(=O)c2ccc(C)cc2)cc1	0%	-2%
COc1cccc(CNC(=O)c2cc3c(=O)oc4ccc(C)cc4c3s2)c1	6%	1%
COc1cc2c(cc1O)CC1c3c(cc(O)c(OC)c3-2)CCN1C (configuration not stated)	32µM*!	-4%
CCOC(=O)c1c(-c2cccc([N+](=O)[O-])c2)csc1NC(=O)CCCOc1ccccc1OC	-10%	-7%
Cc1nc(N)sc1-c1csc(Nc2ccccc2)n1	13µM*	25µM*
COc1ccc(Nc2nnc(SCC(=O)Nc3cc(C)on3)s2)cc1	-25%	-5%
CCOC(=O)c1c(NC(=O)C2=C(C)NC(=S)NC2c2ccc(F)cc2)sc(C)c1C (configuration not stated)	16µM*	-6%
CCOC(=O)c1c(C)[nH]c(CCC(=O)NC(C)c2ccccc2)c1C (configuration not stated)	4%	1%
CCn1c(SCc2nc3scc(-c4ccccc4)c3c(=O)[nH]2)nnc1-c1cccs1	-26%	-4%
COc1ccc(-c2n[nH]c(=S)n2/N=C/C=C\c2ccccc2OC)cc1	-27%	-5%
O=c1c(C(c2ccccc2)c2c(O)sc3ccccc3c2=O)c(O)sc2ccccc12	?	25µM*
Cc1cccc(C2=NN(c3ccc(Br)cc3)[C@@H](C(=O)N3CCOC3=O)[C@@H]2C)c1	28µM*	0%
SMILES	Cruzain noTriton	Cruzain inh Det
COc1ccc(-c2nc(-c3ccccc3)c(NC(C)(C)C)o2)cc1	3%	4%
COc1ccc(OC)c(CNC(=O)c2cc3c(=O)oc4ccc(C)cc4c3s2)c1	-11%	-1%
Cc1cc(C)cc(C(=O)Oc2coc(CSc3nnc(NC(=O)C4CC4)s3)cc2=O)c1	3%	-4%
CCOC(=O)c1[nH]c(C)c(CCC(=O)N2CCN(c3cccc(C)c3C)CC2)c1C	3%	0%
Cc1cccc(N2CC(C(=O)Nc3nnc(SCC(=O)Nc4cc(C)on4)s3)CC2=O)c1 (configuration not stated)	10µM*	-3%
COc1cccc(CNC(=O)CC(c2ccc(C)cc2)N2Cc3ccccc3C2=O)c1 (configuration not stated)	-11%	-4%
CC1CCN(c2cc(N3CCC(C)CC3)c([N+](=O)[O-])cc2/C=C(\C#N)c2nn(-c3ccccc3)c(N)c2C#N)CC1	2µM*	0%
O=C(C1=C[C@@H]2[C@H]3C(=O)N(c4ccccc4Cl)C(=O)[C@H]3[C@@H](C(=O)c3ccc(Cl)cc3)N2C=C1)c1ccccc1	-24%	-8%
COc1ccc(/C=N/n2cc(-c3ccccc3)nc2N)cc1	?	-5%
Cn1c(SCC(=O)c2cc3ccccc3o2)nnc1-c1ccccc1	-9%	-10%
Cc1nnc(NC(=O)c2ccc(-c3cccc(C(F)(F)F)c3)o2)s1	13µM*	2%
O=C(Cc1cccs1)NC1C(=O)N2C(C(=O)[O-])=C(C[n+]3ccccc3)CSC12 (configuration not stated)	?	-18%
CN(C)c1ncnc2ccc(-c3cccc(NS(C)(=O)=O)c3)cc12	-12%	-5%
Cn1c(=O)cc(SCC(=O)N2CCN(c3ccccc3F)CC2)c2ccc(Cl)cc21	4%	-2%
O=C(NC1CC(=O)N(c2ccccc2)C1)c1ccc(S(=O)(=O)N2CCCC2)cc1 (configuration not stated)	-3%	-1%
COc1ccc2nc(NC(=O)c3ccc(-c4cccc([N+](=O)[O-])c4)o3)sc2c1	13µM*	1%
CCC(=O)NC1CC(=O)N(c2ccc3c(c2)OCCO3)C1 (configuration not stated)	4%	1%
COc1ccc(C(=O)c2sc3nc(-c4ccccc4)ccc3c2N)cc1OC	2%	-5%
Cc1[nH]c2ccccc2c1CCNC(=O)c1ccc2c(c1[N+](=O)[O-])C(=O)c1ccccc1C2=O	10µM*	2%
c1ccc2c(c1)nc(N1CCOCC1)c1nnnn12	-12%	-1%
CC(C)(C)C(=O)Nc1ccc(Oc2ccc3c(c2)C(=O)N(c2ccc(O)cc2)C3=O)cc1	-11%	0%
COc1ccccc1CNc1nc(-c2ccoc2)nc2ccccc12	25µM*	-4%
Cn1cccc1C(=O)N1CCC2(CC1)CCN(c1ncccn1)CC2	5%	4%
COc1cc([N+](=O)[O-])ccc1NC(=O)CSc1nc2ccccc2n1-c1ccccc1	13µM*	-2%
O=C1/C(=C/c2ccccc2O)SC(=S)N1Cc1cccnc1	-3%	-6%
SMILES	Cruzain noTriton	Cruzain inh Det
CC(C)C[C@H](N)C(=O)O	-4%	-2%
Cc1ccc(CC(NC(=O)c2ccccc2)C(=O)N2CCCC2C(=O)O)cc1 (configuration not stated)	0%	2%
O=C(c1ccccc1)c1ccc(OCCCN2CCCCC2)cc1	7%	4%
COc1ccc(-c2ccc(C#N)c(SCC(=O)Nc3sc4c(c3C#N)CCC4)n2)cc1	13µM*	-11%
COc1ccc2c(c1)c1nnc(SC)nc1n2C	-1%	-5%
O=C(CN1CCN(c2ccc(O)cc2)CC1)Nc1cc([N+](=O)[O-])ccc1Cl	25µM*	-24%
Cc1cccc(C2=NN(c3ccccc3)[C@@H](C(=O)N3CCOC3=O)[C@@H]2c2ccc(F)cc2)c1	?	-7%
CSCC[C@H](NC(=O)OCc1ccccc1)C(=O)O	-1%	-2%
COc1ccccc1CNc1ccc(-c2nc(-c3ccccn3)no2)cc1[N+](=O)[O-]	?	-3%
O=C1N/C(=C/c2cccn2-c2ccc(F)cc2)C(=O)N1Cc1ccccc1F	?	-11%
Cc1ccc(-n2ncc(C(=O)NCc3ccccn3)c2C2CCN(C(=O)OC(C)(C)C)CC2)cc1C	?	-8%
COC(=O)c1ccc(Cl)c(NC(=O)C2CCN(S(=O)(=O)Cc3ccccc3)CC2)c1	1%	0%
COc1ccc(COc2cc(-c3cccc(OC)c3)nc3ccc(NC(=O)c4ccc(Cl)cc4)cc23)cc1	2.8µM*	1%
O=C(c1ccc2nc(-c3ccco3)c(-c3ccco3)nc2c1)N1CCC2(CC1)OCCO2	?	25µM*
Cc1ccc(NC(=O)Cn2c(=O)ccc3cc(S(=O)(=O)N4CCC(C)CC4)ccc32)cc1Cl	-13%	0%
CCCN(CCC)S(=O)(=O)c1ccc(C(=O)Nc2cccc(-c3nc4ccccc4[nH]3)c2)cc1	7.9µM*	-1%
O=C(COC(=O)/C=C/c1cccc(C(F)(F)F)c1)NC(c1ccccc1)c1ccccc1	16µM*	0%
